Measured values taken from PubChem BioAssay AID743289 (Broad Institute, 2014).
The other results are listed elsewhere or left out. Activity calls are given as the source filed them.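 Rule for the calls: active = compounds lowering fluorescence whose fitted half-maximal concentration is no more than twice their top tested dose; inconclusive = flat fit with 30 to 70% inhibition, or poor fit; inactive = the rest.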

The compounds below were run against Caspase-1 (Homo sapiens) (UniProt P29466) (assay: human caspase-1 inhibitors, dose response, selectivity assay for caspase-6 inhibitor project, biochemical, Z-YVAD-R110 fluorescence, cherry-pick, set 2 (AID 743289)). Settings: purified caspase-1, Z-YVAD-R110 cleavage fluorescence; series mostly up to 35 µM.
Chain of Caspase-1 (Homo sapiens) (P29466 whole entry, looked up): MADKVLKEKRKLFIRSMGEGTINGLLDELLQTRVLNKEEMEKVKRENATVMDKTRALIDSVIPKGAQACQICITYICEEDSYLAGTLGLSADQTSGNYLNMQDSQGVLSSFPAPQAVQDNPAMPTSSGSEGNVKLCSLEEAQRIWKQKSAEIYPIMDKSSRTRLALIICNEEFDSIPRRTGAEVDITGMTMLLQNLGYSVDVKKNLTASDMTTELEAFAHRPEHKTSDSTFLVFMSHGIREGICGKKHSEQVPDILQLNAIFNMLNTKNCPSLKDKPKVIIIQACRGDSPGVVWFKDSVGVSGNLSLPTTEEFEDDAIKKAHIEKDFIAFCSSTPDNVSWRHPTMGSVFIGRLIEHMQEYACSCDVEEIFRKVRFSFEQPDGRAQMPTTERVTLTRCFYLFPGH

outcome, inactive:
Cc1c(CCC(=O)O)c(=O)oc2c(C)c(OCc3ccccc3Cl)ccc12
COc1cc(NC(=O)COC(=O)c2ccc([N+](=O)[O-])s2)cc(OC)c1OC
CCN(CC)CCCC(C)n1c2nc(=O)[nH]c(=O)c-2nc2cc(Cl)ccc21 (stereo not given)
O=c1ccc2c(-c3ccccc3S(=O)(=O)O)c3ccc(O)c(O)c3oc-2c1O
CNS(=O)(=O)c1cccc(C(=O)OCC(=O)N2c3ccccc3NC(=O)C2(C)C)c1
